Laboratory results as given in the supplement of paper PMC12645437, “Orthogonal IMiD-Degron Pairs Induce Selective Protein Degradation in Cells” (ACS Chemical Biology, 2025).
Whole data set: some 8,300 sequences, median “log2 fold change of degron read counts, EGFP-low vs EGFP+ sorted cells (limma voom), compound-induced degradation” near -1.1, cut for the highest 2% near 3.2. The entries come from a sample that favours the highest values as a whole.

T1: CRBN, Q96SW2
T1 chain: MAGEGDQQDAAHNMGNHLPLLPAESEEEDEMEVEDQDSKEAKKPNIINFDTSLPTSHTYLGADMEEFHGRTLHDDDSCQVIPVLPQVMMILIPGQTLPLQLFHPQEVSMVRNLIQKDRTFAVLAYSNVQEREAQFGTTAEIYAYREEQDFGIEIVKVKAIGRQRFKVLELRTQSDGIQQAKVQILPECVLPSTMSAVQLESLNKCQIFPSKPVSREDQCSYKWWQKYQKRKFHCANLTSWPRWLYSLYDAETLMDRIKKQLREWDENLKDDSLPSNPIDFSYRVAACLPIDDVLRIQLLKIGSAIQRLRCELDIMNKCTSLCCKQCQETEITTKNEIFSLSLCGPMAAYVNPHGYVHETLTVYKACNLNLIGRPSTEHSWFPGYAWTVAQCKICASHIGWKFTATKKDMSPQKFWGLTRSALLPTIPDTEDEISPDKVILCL


Target: T1, CRBN, Q96SW2
Experiment: log2 fold change of degron read counts, EGFP-low vs EGFP+ sorted cells (limma voom), compound-induced degradation; higher = more compound-induced degradation of the degron-EGFP fusion; degrons are variants of IKZF1/3 zinc finger 2; compound dose not given here
Settings: Jurkat, 18 h
[1] = compound: compound 19 (5-tert-butyl-thalidomide)
[2] = compound: compound 22 (5-morpholino-thalidomide)
[3] = compound: compound 33 (diphenyl IMiD analogue)
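Note: pooled lentiviral library of zinc finger degron-EGFP fusions in mCherry-positive Jurkat cells, FACS-sorted after compound exposure, with degron abundance counted by next-generation sequencing.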

Sequence | log2 fold change of degron read counts [1] | log2 fold change of degron read counts [2] | log2 fold change of degron read counts [3] | log2 fold change of degron read counts (compound: thalidomide)
FFCPICGRAFTQKGNLLRHIKL [46F_47F_49P_50I_52G_53R_54A_55F_67L_, Q9UKT9] | -0.764 | -1.23 | -0.0789 | -1.31
FICPVCGAYFTQKGNLLRHIKL [46F_47I_49P_50V_52G_53A_54Y_55F_67L_, Q9UKT9] | -0.575 | 1.65 | 1.98 | 1.66
FHCEVCGAWFTQKGNLLRHIKL [46F_47H_49E_50V_52G_53A_54W_55F_67L_, Q9UKT9] | -1.47 | -1.81 | -0.825 | -1.89
LDCEICGFICTQKGNLLRHIKL [46L_47D_49E_50I_52G_53F_54I_55C_67L_, Q9UKT9] | -0.803 | -0.92 | -0.72 | -0.457
LRCPICGFDCTQKGNLLRHIKL [46L_47R_49P_50I_52G_53F_54D_55C_67L_, Q9UKT9] | -1.49 | -1.07 | 0.189 | 0.67
LRCNQCGFACTQKGNLLRHIKL [46L_47R_49N_50Q_52G_53F_54A_55C_67L_, Q9UKT9] | -1.46 | -1.7 | -0.712 | -0.94
FWCDQCGAQFTQKGNLLRHIKL [46F_47W_49D_50Q_52G_53A_54Q_55F_67L_, Q9UKT9] | 0.249 | 2.32 | -0.8 | -1.65
FCCEICGHVFTQKGNLLRHIKL [46F_47C_49E_50I_52G_53H_54V_55F_67L_, Q9UKT9] | -2.85 | -3.23 | -2.09 | -2.16
FCCPICGAAFTQKGNLLRHIKL [46F_47C_49P_50I_52G_53A_54A_55F_67L_, Q9UKT9] | 3.34 | 2.84 | 2.48 | 2.21
FTCPICGAAFTQKGNLLRHIKL [46F_47T_49P_50I_52G_53A_54A_55F_67L_, Q9UKT9] | 2.48 | 2.97 | 2.48 | 2.67
FMCPICGAAFTQKGNLLRHIKL [46F_47M_49P_50I_52G_53A_54A_55F_67L_, Q9UKT9] | 2.31 | 2.47 | 2.94 | 2.32
FDCPICGAAFTQKGNLLRHIKL [46F_47D_49P_50I_52G_53A_54A_55F_67L_, Q9UKT9] | 2.39 | 0.645 | 1.79 | 2.2
FLCPICGAAFTQKGNLLRHIKL [46F_47L_49P_50I_52G_53A_54A_55F_67L_, Q9UKT9] | 1.31 | 0.494 | 1.82 | 1.59
FACPICGAAFTQKGNLLRHIKL [46F_47A_49P_50I_52G_53A_54A_55F_67L_, Q9UKT9] | 3.73 | 2.93 | 1.69 | 1.69
FICNVCGAIFTQKGNLLRHIKL [46F_47I_49N_50V_52G_53A_54I_55F_67L_, Q9UKT9] | -2.95 | -2.03 | 0.29 | -1.36
FVCNQCGRVFTQKGNLLRHIKL [46F_47V_49N_50Q_52G_53R_54V_55F_67L_, Q9UKT9] | -2.6 | -2.87 | -2.56 | -2.9
FLCDVCGAGFTQKGNLLRHIKL [46F_47L_49D_50V_52G_53A_54G_55F_67L_, Q9UKT9] | -0.0363 | -1.56 | -0.558 | -1.42

Sequence | log2 fold change of degron read counts [1] | log2 fold change of degron read counts [2] | log2 fold change of degron read counts [3] | log2 fold change of degron read counts (compound: thalidomide)
FMCDICGAQFTQKGNLLRHIKL [46F_47M_49D_50I_52G_53A_54Q_55F_67L_, Q9UKT9] | -1.1 | -0.152 | 2.21 | -0.153
FNCNQCGRFFTQKGNLLRHIKL [46F_47N_49N_50Q_52G_53R_54F_55F_67L_, Q9UKT9] | -1.77 | -2.76 | -1.9 | -1.6
FRCPICGHIFTQKGNLLRHIKL [46F_47R_49P_50I_52G_53H_54I_55F_67L_, Q9UKT9] | -2.22 | -2.81 | -1.62 | -1.42
FLCEICGHQFTQKGNLLRHIKL [46F_47L_49E_50I_52G_53H_54Q_55F_67L_, Q9UKT9] | -3.24 | -3.62 | -3.53 | -2.18
LKCPICGFDCTQKGNLLRHIKL [46L_47K_49P_50I_52G_53F_54D_55C_67L_, Q9UKT9] | -1.99 | -1.82 | -1.08 | -0.789
FGCEICGHGFTQKGNLLRHIKL [46F_47G_49E_50I_52G_53H_54G_55F_67L_, Q9UKT9] | -2.33 | -2.62 | -2.89 | -2.42
FLCPICGRFFTQKGNLLRHIKL [46F_47L_49P_50I_52G_53R_54F_55F_67L_, Q9UKT9] | -1.24 | -1.32 | 0.143 | 0.16
FSCPICGASFTQKGNLLRHIKL [46F_47S_49P_50I_52G_53A_54S_55F_67L_, Q9UKT9] | 3.35 | 2.78 | 2.17 | 2.01
FCCNICGASFTQKGNLLRHIKL [46F_47C_49N_50I_52G_53A_54S_55F_67L_, Q9UKT9] | 1.56 | 1.91 | 1.76 | 1.41
FACPICGASFTQKGNLLRHIKL [46F_47A_49P_50I_52G_53A_54S_55F_67L_, Q9UKT9] | 3.73 | 2.44 | 1.48 | 1.61
FECNICGASFTQKGNLLRHIKL [46F_47E_49N_50I_52G_53A_54S_55F_67L_, Q9UKT9] | -0.173 | -1.42 | 0.849 | 1.86
FMCPICGASFTQKGNLLRHIKL [46F_47M_49P_50I_52G_53A_54S_55F_67L_, Q9UKT9] | 1.54 | 2.45 | 2.91 | 2.41
FECPICGASFTQKGNLLRHIKL [46F_47E_49P_50I_52G_53A_54S_55F_67L_, Q9UKT9] | 2.15 | -0.116 | 2.38 | 3.32
FRCPICGASFTQKGNLLRHIKL [46F_47R_49P_50I_52G_53A_54S_55F_67L_, Q9UKT9] | 1.96 | 1.71 | 1.79 | 1.78
FCCPICGASFTQKGNLLRHIKL [46F_47C_49P_50I_52G_53A_54S_55F_67L_, Q9UKT9] | 3.32 | 2.71 | 2.44 | 2.37
FVCPICGASFTQKGNLLRHIKL [46F_47V_49P_50I_52G_53A_54S_55F_67L_, Q9UKT9] | 0.995 | 2.78 | 2.19 | 3.08
FICPICGASFTQKGNLLRHIKL [46F_47I_49P_50I_52G_53A_54S_55F_67L_, Q9UKT9] | -0.0282 | 2.87 | 1.99 | 2.6
